Screens as filed in PubChem.
Hits are enriched below; roughly 1.2% of the tested compounds scored in any of these assays.
LRH-1 inv ag – LRH-1 (NR5A2) inverse agonists, primary screen, cell-based, luminescence, HEK293T, StAR-luciferase reporter. inhibition, % at 3.6 µM. hit rate 0.13% among 360,000. AID 602396, 2012. Nuclear receptor subfamily 5 group A member 2 (Homo sapiens), O00482. LRH-1 transfected, 24 h;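 active means inhibition above the mean inhibition of all tested compounds plus 3 SD, cut at about 73% in these data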;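 further: 0% = DMSO wells and 100% = reporter-only cells lacking LRH-1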
SRC1 inh – SRC1 coactivator transcriptional activity inhibitors, primary screen, cell-based, luminescence. Nuclear receptor coactivator 1 (Homo sapiens), Q15788. HEK293 GAL4-SRC1 luciferase reporter. inhibition, % at 3.6 µM. hit rate 0.12% among 360,000;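 active means inhibition above the campaign mean plus 3 SD, with each screening campaign given its own cutoff, cut at about 60% in these data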;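 further: 0% = DMSO treated cells and 100% = gossypol at 36 µM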
Target sequence (Q15788 whole entry, looked up, the tested form may be a part): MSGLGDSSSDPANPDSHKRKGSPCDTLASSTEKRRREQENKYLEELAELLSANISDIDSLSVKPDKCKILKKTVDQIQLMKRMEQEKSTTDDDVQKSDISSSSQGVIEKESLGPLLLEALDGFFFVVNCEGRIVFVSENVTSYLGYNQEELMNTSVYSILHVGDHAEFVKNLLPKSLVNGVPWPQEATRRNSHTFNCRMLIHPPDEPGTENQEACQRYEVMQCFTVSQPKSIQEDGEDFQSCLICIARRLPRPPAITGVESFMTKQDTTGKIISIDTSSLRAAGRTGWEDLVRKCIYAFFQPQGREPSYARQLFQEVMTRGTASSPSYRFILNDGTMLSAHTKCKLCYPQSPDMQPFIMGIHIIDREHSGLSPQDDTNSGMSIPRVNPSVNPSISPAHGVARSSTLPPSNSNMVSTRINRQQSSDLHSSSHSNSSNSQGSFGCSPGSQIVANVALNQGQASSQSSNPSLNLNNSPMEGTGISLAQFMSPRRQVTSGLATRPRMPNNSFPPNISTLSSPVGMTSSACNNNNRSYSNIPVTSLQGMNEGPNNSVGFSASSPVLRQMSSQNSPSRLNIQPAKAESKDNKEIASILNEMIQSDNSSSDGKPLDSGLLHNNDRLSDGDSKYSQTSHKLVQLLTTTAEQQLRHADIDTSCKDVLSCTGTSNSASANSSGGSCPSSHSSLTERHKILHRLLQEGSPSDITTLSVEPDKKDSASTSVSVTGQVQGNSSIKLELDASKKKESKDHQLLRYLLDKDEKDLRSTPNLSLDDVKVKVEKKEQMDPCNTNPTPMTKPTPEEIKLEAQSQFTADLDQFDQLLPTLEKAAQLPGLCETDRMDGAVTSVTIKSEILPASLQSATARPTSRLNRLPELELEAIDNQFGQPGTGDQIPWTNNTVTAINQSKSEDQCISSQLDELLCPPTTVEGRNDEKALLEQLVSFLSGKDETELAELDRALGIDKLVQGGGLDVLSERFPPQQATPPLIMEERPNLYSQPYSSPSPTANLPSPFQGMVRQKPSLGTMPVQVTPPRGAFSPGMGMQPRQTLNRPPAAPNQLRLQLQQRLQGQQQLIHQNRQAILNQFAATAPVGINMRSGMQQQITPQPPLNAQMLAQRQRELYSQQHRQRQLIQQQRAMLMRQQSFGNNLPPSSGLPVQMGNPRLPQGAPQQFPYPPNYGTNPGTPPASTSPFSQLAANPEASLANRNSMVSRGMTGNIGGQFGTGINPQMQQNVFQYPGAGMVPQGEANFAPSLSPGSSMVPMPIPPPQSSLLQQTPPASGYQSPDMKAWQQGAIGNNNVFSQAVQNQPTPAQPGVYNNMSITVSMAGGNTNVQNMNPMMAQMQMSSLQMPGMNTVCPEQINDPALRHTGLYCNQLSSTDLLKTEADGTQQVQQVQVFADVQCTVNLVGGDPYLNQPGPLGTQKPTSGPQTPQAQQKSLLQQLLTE
SRC2 inh – inhibition of GAL4-SRC2 driven luciferase reporter, primary screen, SRC2 inhibitor project, cell-based, luminescence; Nuclear receptor coactivator 2 (Homo sapiens), Q15596; HEK293 GAL4-SRC2 luciferase reporter; inhibition, % at 9 µM; hit rate 0.17% among 370,000; AID 651957, 2012;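 active means inhibition above the mean inhibition of all tested compounds plus 3 SD, set per campaign, cut at about 52% in these data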;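 further: 0% = DMSO treated cells and 100% = cells given Gossypol at 36 µM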
Shn3 3UTR inh – reduction of Shn3 3'UTR firefly luciferase signal, primary screen, Schnurri-3 inhibitor project, cell-based, Clone20 osteoblasts, set 2. Clone20 osteoblast Shn3 3'UTR firefly luciferase, 24 h. inhibition, % at 12.5 µM. hit rate 0.52% among 360,000. AID 588674, 2011;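 active means mean inhibition of at least 75% with every replicate also reaching 75%; inconclusive means mean inhibition at least 75% but some replicate below; inactive means mean inhibition below 75%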;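 further: 0% = median of neutral control wells and 100% = pilot-screen positive control compound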
NCOA3 inh – SRC3 coactivator transcriptional activity inhibitors, primary screen, cell-based, luminescence; HEK293 GAL4-SRC3 luciferase reporter; inhibition, % at 3.6 µM; hit rate 0.17% among 360,000;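 active means inhibition above a per-campaign cutoff, the mean of all compounds plus 3 SD, cut at about 60% in these data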;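 further: 0% = DMSO-treated cells and 100% = gossypol-treated cells at 36 µM; higher means less SRC3-driven luciferase light from the GAL4 reporter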
LMP1 NFkB inh – EBV LMP1-driven NF-kappaB luciferase reporter inhibitors, primary screen, cell-based, luminescence, single point; hit rate 0.69% among 350,000; inhibition, % at 12.5 µM; LMP1-induced NF-kappaB luciferase reporter cells; in the data active means inhibition above about 41%; inconclusive means no clear call, values can overlap the other calls;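 further: 0% = neutral control wells and 100% = reference inhibitor control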
Active calls of the source: *; ? = inconclusive; / = no result given.

SMILES | LRH-1 inv ag | SRC1 inh | SRC2 inh | Shn3 3UTR inh | NCOA3 inh | LMP1 NFkB inh
C=CCN1[C@@H](CC(C)C)COc2cc(F)ccc2S1(=O)=O | / | / | 11 | / | / | /
CC(O)CNc1nc2c(c(=O)n(C)c(=O)n2C)n1Cc1cccc(C(F)(F)F)c1 (stereo unspecified) | 15 | 7 | -4 | 12 | -4 | 13
COc1ccccc1C(=O)Nc1nc2ccccc2s1 | 66 | 71* | 86* | 80 | 74* | 85*
Cn1cccc1C(=O)NC(=O)COC(=O)c1ccc(S(C)(=O)=O)cc1 | -23 | -6 | 14 | -3 | -36 | -1
Cc1ccc(S(=O)(=O)N2CCOCC2)cc1C(=O)Nc1nc(-c2ccccn2)cs1 | 35 | 23 | 2 | 76 | 13 | 15
Fc1ccc(/C=C2\CCCC3=C2Nc2ncnn2C3c2ccc(F)cc2)cc1 (stereo unspecified) | 5 | -12 | -2 | 97* | 10 | 1
O=S(=O)(c1cccs1)N1CCCc2nc(-c3ccc(F)cc3)ccc21 | / | / | -18 | / | / | /
O=C1C(Nc2ccccc2)=C(N2CCCCC2)C(=O)c2ccccc21 | 93* | 29 | 1 | 6 | 68* | 5
O=C(NCCNC(=O)Oc1cccc2ccccc12)Oc1cccc2ccccc12 | 2 | -18 | -18 | 90* | -13 | -18
COC(=O)C1CN(Cc2ccc(F)cc2)CCS(=O)(=O)N1Cc1ccc(C)cc1 (stereo unspecified) | / | / | 20 | / | / | /
CCOc1ccc(OCCC(=O)OCC(=O)c2c(N)n(CC(C)C)c(=O)n(C)c2=O)cc1 | -1 | 6 | -43 | 20 | -16 | -4
N#CC(C#N)=C1C=CC=CN1/C(=C\c1ccco1)C(=O)c1ccccc1 | 9 | -2 | -16 | 96* | 6 | 0
Cc1c[nH]c2cccc(-c3cc4ccccc4o3)c12 | / | / | -25 | / | / | /
O=C1C(Br)=C(c2ccccc2)C(c2ccccc2)=C1c1ccccc1 | 3 | -12 | / | 98* | -16 | 4
CC(C)=CC(=O)NCC1CCN(C(=O)C(=O)c2cc3ccccc3o2)CC1 | / | / | 16 | / | / | /
O=C(CCN1CCN(c2ccccc2)CC1)c1ccc(Cl)cc1 | -3 | -8 | -6 | -5 | 5 | 7
CCSc1nc2ccccc2n1CC(N)=O | 0 | -15 | 8 | -1 | 6 | -11
O=C(NCCc1ccccn1)c1ccc2c(c1)ncn2C1CCCCC1 | / | / | -31 | / | / | /
C#CC(=O)N(c1cc(OC)ccc1OC)C(C(=O)NC1CCCC1)c1cccs1 (stereo unspecified) | 25 | -5 | / | 90* | 43 | 73*
Cc1cc(Sc2nnc(N)s2)c2ccccc2n1 | -21 | 14 | 46 | ? | 39 | 71*
O=C(O)/C=C/c1ccc([N+](=O)[O-])o1 | 4 | -6 | -1 | -15 | -13 | -4
CC(Nc1ncnc2ccccc12)c1ccccc1 (stereo unspecified) | 45 | 10 | 13 | 88* | 20 | 16
NCCN1CCN(S(=O)(=O)c2ccc3c(c2)CCN3C(=O)C2CCC2)CC1 | / | / | -3 | / | / | /
COc1ccccc1N1CCN(CCCNC(=O)C2CCCN(c3ncnc4c3nc3n4CCCCC3)C2)CC1 (stereo unspecified) | 18 | 15 | -3 | 30 | 9 | 66*
COc1cccc2c1C(=O)c1c(O)c3c(c(O)c1C2=O)C[C@@](O)(C(=O)CO)C[C@@H]3O[C@H]1C[C@H](N)[C@@H](O)[C@H](C)O1 | 89* | -33 | / | 83 | -2 | 76*
SMILES | LRH-1 inv ag | SRC1 inh | SRC2 inh | Shn3 3UTR inh | NCOA3 inh | LMP1 NFkB inh
S=C(NCCSCc1ccc(Cl)cc1Cl)Nc1ccccc1 | 16 | -21 | 14 | -9 | 14 | -4
CCOc1ccc(-c2noc(CCC(=O)O)n2)cc1 | 47 | 29 | 73* | 59 | 43 | -1
COCCNc1nc2c(c(=O)n(C)c(=O)n2C)n1Cc1cccc(C(F)(F)F)c1 | 6 | 0 | -3 | 90* | -1 | -2
C=CC[C@@]1(c2ccc(Br)cc2OC)Oc2ccccc2-c2nccnc21 | / | / | 13 | / | / | /
Cc1sc2nc(SCC(=O)OC(C)C)n(C)c(=O)c2c1C | 24 | 7 | -5 | 7 | 20 | 47*
COCc1cn(-c2ccc3c(c2)[C@@]2(CC(=O)N(C)C2c2ccccc2)C(=O)N3CC(C)C)nn1 (stereo partly specified) | / | / | -3 | / | / | /
CCOC(=O)C1CCN(C(=O)CNC(=O)OC(C)(C)C)CC1 | -10 | 2 | -2 | 2 | 9 | 43*
S=C(Nc1ccc(Oc2ccccc2)cc1)NC1CCCC1 | -7 | 3 | -20 | -22 | 1 | 9
Cc1noc(/C=C/c2ccco2)c1S(=O)(=O)N1CCC(C(=O)NCc2ccco2)CC1 | 18 | 6 | 14 | -9 | 8 | 0
COc1ccc2c(c1)CCCN2C(=O)C1CCCN(S(=O)(=O)c2ccc(C(C)(C)C)cc2)C1 (stereo unspecified) | / | / | 36 | / | / | /
COc1cccc(/C=N/NC(=O)CSCC(=O)Nc2ccccc2)c1O | 30 | -9 | 11 | ? | 27 | 47*
C=CCN(c1ccc(C(=O)Nc2ccc3c(c2)n(C)c(=O)n3C)cc1)S(C)(=O)=O | 12 | -69 | -28 | 22 | -1 | 80*
Cn1nnnc1Sc1ncnc2scc(-c3ccc(Cl)cc3)c12 | 21 | -2 | 35 | 82 | 19 | 32
CC(C)[C@H](NC(=O)CC1CCCC1)C(=O)N1CCC[C@H]1C(=O)NCc1ccccc1 | / | / | -13 | / | / | /
CC(=NNC(=S)Nc1cccc(C)c1)c1ccccn1 | 86* | 73* | 32 | 93* | 72* | 76*
CC(C)(C)C(=O)Nc1ccc(NC(=O)c2ccco2)nc1 | 75* | 79* | 82* | 90* | 78* | 81*
O=C(Nc1ccc2c(c1)nc1n2CCSC1)c1ccco1 | -132 | -92 | -21 | 11 | -88 | 45*
CC1(C)CCC(=O)N(c2ccc(OC(F)(F)F)cc2)C1=O | 3 | 5 | -17 | 6 | 2 | -5
Cc1[nH]c2ccccc2c1CC(=O)Nc1ccc(Nc2cccnc2)c(-c2ccc(OC(F)(F)F)cc2)c1 | / | / | 30 | / | / | /
Fc1ccc(NC(=S)NNc2ncc(C(F)(F)F)cc2Cl)c(F)c1 | 34 | 38 | 17 | 28 | 55 | 45*
COc1cccc(CN(C)C(=O)c2ccc(OCC(=O)Nc3cccc(C(F)(F)F)c3)c(OC)c2)c1 | 36 | 28 | 24 | 86* | 45 | 28
CCN1C/C(=C\c2cccc([N+](=O)[O-])c2)C(=O)/C(=C/c2cccc([N+](=O)[O-])c2)C1 | 9 | -32 | 18 | 95* | 34 | 91*
